# AmpC detergent – AmpC beta-lactamase inhibition with detergent present. AmpC hydrolysis of nitrocefin, absorbance 480 nm, 0.01% Triton. hit rate 0.041% among 370,000. Potency, µM (titrated, usually from 114 µM), inactives show at the top dose activity change, negative = inhibition, hits mostly inhibitors;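 further: 0% = no-compound wells and -100% = no-enzyme wells; nearly all actives have a fitted effect of over 25% in size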
# Target sequence (P00811 whole entry, looked up): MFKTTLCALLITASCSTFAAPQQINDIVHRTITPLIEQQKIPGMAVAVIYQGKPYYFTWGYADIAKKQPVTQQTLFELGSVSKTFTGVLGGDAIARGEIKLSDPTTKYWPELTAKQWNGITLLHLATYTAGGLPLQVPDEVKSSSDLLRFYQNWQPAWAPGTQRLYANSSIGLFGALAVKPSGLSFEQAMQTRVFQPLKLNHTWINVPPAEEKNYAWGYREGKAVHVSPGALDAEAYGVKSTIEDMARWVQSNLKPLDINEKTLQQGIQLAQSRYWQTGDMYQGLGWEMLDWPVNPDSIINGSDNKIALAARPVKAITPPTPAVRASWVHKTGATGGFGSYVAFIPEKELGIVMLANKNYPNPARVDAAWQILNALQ
#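 AmpC (5.3 nM in the dispensed reagent) in 20 mM phosphate pH 7.0 with 0.01% (detergent screen) or 0.0001% Triton X-100 was preincubated with compounds for 15 min at room temperature. Nitrocefin was then added from an 800 uM solution, and hydrolysis was followed at 480 nm.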
# Sm TGR block – inhibitors of Schistosoma mansoni thioredoxin glutathione reductase; Q962Y6; purified TGR, DTNB reduction, TNB absorbance 405 nm; Potency, µM (series often up to 114 µM), without a hit: at the highest dose activity change, negative = inhibition, actives largely listed as inhibitors; hit rate 3% among 360,000; AID 485364; further: nearly all actives have a fitted effect of over 60% in size
#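 First, TGR (20 nM dispensed) and NADPH were mixed with compound. Second, a 15 min room-temperature incubation followed. Third, further NADPH and then DTNB were added to start the reaction. Finally, TNB absorbance was monitored kinetically.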
# AmpC no deterg – inhibitors of E. coli AmpC beta-lactamase without detergent; AmpC nitrocefin hydrolysis, absorbance 480 nm, 0.0001% Triton; AID 485341; hit rate 0.52% among 330,000; P00811; Potency, µM (doses to about 57.1 µM), without a hit: at the top dose activity change, negative = inhibition, most hits filed as inhibitors;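 further: plate controls were no compound for no effect and no enzyme for full effect; nearly all actives have a fitted effect of over 20% in size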
#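 AmpC (5.3 nM in the dispensed reagent) in 20 mM phosphate pH 7.0 with 0.01% (detergent screen) or 0.0001% Triton X-100 was preincubated with compounds for 15 min at room temperature. Nitrocefin was then added from an 800 uM solution, and hydrolysis was followed at 480 nm.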
# Starred values were filed as active, the others as inactive; ? = inconclusive; . = no result shown; [ ] = dose if it differs, or a comment. An excerpt weighted towards active compounds, which were near 3.3% of everything screened. The call rests on the fitted dose curve; in most records, active means well fitted curve in the direction sought with a large enough effect; inconclusive means small, poorly fitted or top-dose-only effect, or another doubt; inactive means no such curve, though single readings can be large; an effect the other way counts as inactive or inconclusive. Unless noted, on the % scale 0 is the no-effect control and ±100 the full control effect; potency means the concentration at half of the fitted maximal effect.
SMILES,AmpC detergent,Sm TGR block,AmpC no deterg
O=C(CSc1nc2c([nH]c3ccccc32)c(=O)n1-c1ccccc1)N1CCCC1,-2%,-12%,.
CC(C)C(c1nnnn1Cc1ccco1)N1CCC(C(N)=O)CC1 (stereo not drawn),?,45µM*,-12%
O=C(NC1CCCCC1)C(c1cccnc1)N(C(=O)CCl)c1ccc(F)cc1 (stereo not drawn),-5%,-5%,90%
O=C(COc1ccc(/C=C\[N+](=O)[O-])cc1)N1CCOCC1,?,22µM*,9%[11.4 µM]
O=C1CC(c2ccccc2)c2cc(O)ccc2O1 (stereo not drawn),?,22µM*,-16%
CCN(CC)C1=N/C(=C\c2ccco2)C(=O)N1c1ccccc1,?,45µM*,-21%
Cn1c(=O)[nH]c(=O)c2c1nc(CN1CCN(c3cccc(Cl)c3)CC1)n2Cc1ccccc1Cl,?,-2%,45µM*
CCc1ccc(CN(Cc2ccco2)C(=O)c2cc(-c3ccc(C)c(F)c3)on2)cc1,5%,-6%,.
O=C(NC1CCCC1)c1ccc(CS(=O)Cc2ccc(Cl)cc2)o1 (stereo not drawn),-5%,?,0%
COC(=O)c1ccc(NC(=O)C2CCN(S(=O)(=O)c3ccc4c(c3)CCCN4C(C)=O)CC2)cc1,4%,6%,.
NC(=O)c1c(NC(=O)c2noc3c2CCCC3)sc2c1CCCC2,5%,0%,.
Cc1ccc(-c2onc3ccc(C4(C)OCCO4)cc23)cc1,4%,-10%,-15%
COC(=O)c1ccc([C@H]2C=C(C(=O)O)O[C@@H](OCc3ccc(CO)cc3)C2)cc1,1%,10µM*,-20%
Cc1ccc(-c2nnc3c4ccccc4c(C)nn23)cc1NC(=O)c1ccccc1Cl,28%,-2%,.
COc1ccc(NC(=O)CSc2nc3ccccc3n2CC(=O)NCc2ccc(F)cc2)cc1,0%,-2%,.
Cc1ccc(C(=O)NC(=S)NCc2cccnc2)cc1C,4%,50µM*,-25%
Fc1ccccc1Nc1n[nH]c(=S)s1,2%,-2%,-39%
O=C(COc1ccccc1F)N1N=C(c2cccs2)CC1c1ccco1 (stereo not drawn),6%,25µM*,-16%
O=C(CC1C(=O)OCCN1Cc1ccccc1)Nc1cccc(C(F)(F)F)c1 (stereo not drawn),-4%,?,.
Cc1ccc(CNC(=O)CCC2CCCN(Cc3cccc4c3OCO4)C2)o1 (stereo not drawn),5%,?,-3%
COc1ccc(C(Nc2ccccn2)c2ccc3ccc(C)nc3c2O)cc1C (stereo not drawn),11%,0.71µM*,.
Cn1c(=NC(=O)c2ccco2)sc2ccccc21,-2%,.,-7%
CCOC(=O)CNC(=O)CSc1nnc(-c2ccco2)n1Cc1ccco1,-14%,25µM*,-2%
COc1ccc(O[C@H]2C=C[C@@H](c3ccccc3)O[C@@H]2COC(=O)CC/C(C)=N/O[C@@H](C)CN2CCCCc3nc(C)c(C)cc32)cc1,0%,-26%,117%
CS(=O)(=O)c1ncc(Cl)c(C(=O)Nc2ccc(N3CCOCC3)cc2)n1,-14%,16µM*,-10%
SMILES,AmpC detergent,Sm TGR block,AmpC no deterg
CCOCCCNC(=O)NC(CCC(C)C)c1c(-n2cccc2)sc2c1CCN(C)C2 (stereo not drawn),-5%,-31%,.
Cc1ccc(C)c(OCCCC(=O)NC2CCCCC2)c1,-12%,-19%,5%
COc1ccc(N(Cc2cc3cccc(C)c3[nH]c2=O)C(=O)c2cccc(Cl)c2)cc1,1%,3%,.
COC(=O)C1=C(CS(=O)(=O)c2ccc(C)cc2C)NC(=O)NC1c1ccc(C)cc1 (stereo not drawn),-2%,-25%,.
O=c1c2ccccc2sc2nc(C3CCCCC3)n(Cc3ccco3)c(=O)c12,0%,10µM*,-24%
CCN(Cc1ccccc1)S(=O)(=O)c1ccc(-c2coc(C)n2)cc1,-6%,-5%,.
CCOc1ccc(NC(=O)C(C)n2c(=O)cc(C)c3c(C)nn(-c4ccccc4)c32)cc1 (stereo not drawn),-3%,5%,.
COc1cccc(-c2nc(CS(=O)(=O)CC(=O)NCCC(C)C)c(C)o2)c1,0%,45µM*,51%
Cc1ccc(S(=O)(=O)c2nc(-c3cccc(C)c3)oc2N2CCCCC2)cc1,-2%,20µM*,.
Cc1ccc(C)c(Nc2cc(C(=O)NC3CCCCC3)c3ccccc3n2)c1,-1%,11%,.
O=C(Cn1c(=O)n(Cc2ccc(Cl)cc2)c(=O)c2cccnc21)Nc1ccccc1C(F)(F)F,19%,3%,.
FC(F)(F)c1ccc(Cl)c(-n2c(-c3ccco3)n[nH]c2=S)c1,0%,-1%,-15%
CCC(=O)Nc1ccc2c(c1)nc1n2CCN(C2CCCCC2)C1,-2%,?,-5%
C=CCc1ccccc1OCC(O)CNC(C)C (stereo not drawn),-8%,25µM*,-8%
Cc1ccc(SC[C@H](Cc2ccccc2)N2CCN(CC(C)C)CCC2=O)cc1,7%,25µM*,-3%
Cc1cc(C)c2cc(CN(Cc3ccco3)C(=S)NCC3CCCO3)c(=O)[nH]c2c1 (stereo not drawn),-8%,25µM*,60%
CCCc1cc(=O)oc2cc(C)c3c(-c4ccccc4)coc3c12,15%,16%,.
Cc1ccc(C(=O)OCC(=O)Nc2ncc(Cl)cc2Cl)cc1NC(=O)c1ccco1,6%,45µM*,-42%
Cc1ccc(NCCC(=O)c2ccc(Cl)cc2)cc1,1%,6.3µM*,-22%
CCc1ccc(C(=O)N2CCC(c3nc(-c4ccc(S(=O)(=O)N5CCCC5)cc4)no3)CC2)cc1,17%,2%,.
CCOC(=O)c1cc2c(ccn2C)n1CC(=O)N1C(C)CCCC1C (stereo not drawn),8%,-4%,2%
O=S(=O)(c1ccccc1)c1nc(-c2ccccc2F)oc1N1CCOCC1,6%,-12%,.
Cc1cc(Nc2cccc(Cl)c2C)n2nc(Cc3ccccc3)nc2n1,20%,2%,.
COC(=O)c1cc2oc3ccccc3c2n1Cc1nc(-c2cccc(Cl)c2)oc1C,26%,2%,.
CCOc1ccc(-n2cc(-c3ccccc3)c3c(NCCc4ccccc4)ncnc32)cc1,7%,4%,.
SMILES,AmpC detergent,Sm TGR block,AmpC no deterg
CCCCCCn1cnc2c(c1=O)c1nc3ccccc3nc1n2Cc1cccs1,?,5%,-10%
CN1CCN(C(=O)C2=C[C@@H](c3ccc(C(F)(F)F)cc3)C[C@@H](OCc3ccc(CO)cc3)O2)CC1,7%,?,200%
Cc1cnc(NC(=O)/C=C/c2ccc(Br)o2)s1,1%,-1%,-8%
Cc1ccc(NC(=O)C2CCCN(S(=O)(=O)c3cccs3)C2)c(C)c1 (stereo not drawn),2%,-5%,.
COc1ccc(OC)c(S(=O)(=O)N2CCN(c3c(C)cccc3C)CC2)c1,?,?,40µM*
COc1ccc(CCCc2n[nH]c(=S)o2)cc1,3%,0%,-7%
CCN(C(=O)COC(=O)/C=C/c1ccco1)c1c(N)n(Cc2ccccc2)c(=O)[nH]c1=O,-8%,20µM*,1%
Clc1ccccc1N1CCN(Cc2ccco2)CC1,?,-4%,6%
CCCC(=O)N(c1ccc2oc3c(c2c1)CCCC3)S(=O)(=O)c1cc(C)ccc1C,7%,7%,.

# Screening results from PubChem BioAssay.
